“And” between values parts separate entries of the source, which are not always exact repeats. Equal entries are not always repeated. Inconclusive results are not listed. The source made the active and inactive calls. The call rests on the fitted dose curve; in most records, active means well fitted curve in either direction with a large enough effect (not every such curve was filed as active); inconclusive means small, poorly fitted or top-dose-only effect, or another doubt; inactive means flat fitted curve, though single readings scatter.
Test: NFAT Signaling Pathway (AID 444)
Details: Jurkat NFAT-bla M1, carbachol, beta-lactamase ratio, 5 h; at 7.69 µM (top of the series) unless noted
Description: NCGC Assay Overview: The nuclear factor of activated T cells (NFAT) family of transcription factors has been found primarily in most immune system cells and some other non-immune cells. NFAT plays the immunomodulatory role, primarily in T-cell activation and differentiation. NFAT target genes are also involved in the regulation of apoptosis and differentiation in non-immune cell types. The NFAT sequence was engineered to the upstream of the ?-lactamase reporter gene and transfected into Jurkat cells with co-transfection of muscarinic receptor1 [provided by Invitrogen Corp]. When an extracellular stimulus, such as carbachol, binds to the GPCR M1 receptor, it stimulates a signaling cascade that activates NFAT response element and ?-lactamase expression by phosphorylating the NFAT binding protein. This cell based ?-lactamase reporter gene assay can accurately monitor any changes occurring along the NFAT pathway, and can be used for screening small molecule inhibitor or activator upon activation by carbachol EC50 concentration. A small molecular library were screened in a titration series resulting in AC50s (can be either IC50s or EC50s).
NCGC Assay Protocol Summary: The cells were prepared in RPMI 1640 medium containing 0.1% dialyzed FBS and 25 mM HEPES at 1.6 x 10^6cell/ml. The assay was performed in 1536-well plate format as follows: 5 ul of cell preparation 23 nl of compounds 1ul of carbachol (final concentration 1 uM) Briefly centrifuge the plates and incubate at 37 °C for 5 hours 1 ul of CCF4 dye mixture Incubate the plates at RT for 1 hour Read the plate in EnVision plate reader (Ex= 405nm, and Em1=460nm and Em2=530nm). The %Activity was determined from the ratio of 460nm/530nm. Data normalization and AC50 calculations were accomplished using GeneData software.
On the % scale 0 is the no-effect control and ±100 the full control effect.

SMILES | activity change, negative = inhibition
Cn1cccc1C(=O)N1CCC[C@@]2(CCN(C(=O)Nc3cccc(F)c3)C2)C1 | 4.03% (inactive)
COc1ccc(-c2nc3cnc(N(C)C)nc3n(C)c2=O)cc1 | 6.21% (inactive)
Cc1nc2cnc(N(C)C)nc2n(Cc2cccs2)c1=O | -7.11% (inactive)
CN(C)C(=O)c1ccc(-c2ccc3ncnc(NCc4cccnc4)c3c2)cc1 | 14% (inactive)
CC(C)NC(=O)N1CCC2(CC1)CCN(C(=O)c1cccn1C)CC2 | 7.13% (inactive)
COc1cccc(-c2nccc(NCc3cnc(C)cn3)n2)c1 | -1.09% (inactive)
Cc1cccc(CNc2ccnc(-c3ccccc3C(F)(F)F)n2)c1 | 1.23% (inactive)
CN1CCN(c2nc(-c3cccc(NS(C)(=O)=O)c3)nc3ccccc23)CC1 | 7.49% (inactive)
COCCn1c(=O)cnc2cnc(Oc3cccc(Cl)c3)nc21 | 2.09% (inactive)
FC(F)(F)c1ccccc1-c1nccc(NCc2ccccc2)n1 | -3.71% (inactive)
COc1ccc(-n2c(=O)c(CCc3ccccc3)nc3cnc(N4CCN(C)CC4)nc32)cc1 | -24% (inactive)
COc1cccc(-c2nc(NCCNC(C)=O)c3ccccc3n2)c1 | 8.46% (inactive)
Cc1noc(C)c1-c1cncnc1NC1CC1 | 0.874% (inactive)
COc1ccccc1-c1cncnc1NCc1ccccc1 | -17.9% (inactive)
Cc1noc(C)c1C(=O)N1CCC[C@@]2(CCN(C(c3ccccc3)c3ccccc3)C2)C1 | -12.7% (inactive)
CS(=O)(=O)N1CCC2(CCCN(c3ncccn3)C2)CC1 | 2.98% (inactive)
Cn1cc(-c2nc3cnc(OCc4ccccc4)nc3n(CCC#N)c2=O)c2ccccc21 | 9.29% (inactive)
COc1cccc(Cn2c(=O)c(C)nc3cnc(Nc4cccc(OC)c4)nc32)c1 | 19% (inactive)

SMILES | activity change, negative = inhibition
CN(C)Cc1ccccc1-c1nccc(Nc2ccc(F)cc2)n1 | -13.9% (inactive)
N#CCCn1c(=O)c(CCc2ccccc2)nc2cnc(Nc3ccccc3)nc21 | -25.2% (inactive)
CN(C)c1ncc2nc(-c3ccc(Cl)cc3)c(=O)n(CCC#N)c2n1 | 17.6% (inactive)
COc1ccc(Oc2ncc3nc(-c4cn(C)c5ccccc45)c(=O)n(C)c3n2)cc1 | -8.09% (inactive)
COc1cccc(Nc2ncc3nc(-c4ccc(F)cc4)c(=O)n(C[C@H]4CCCO4)c3n2)c1 | -9.67% (inactive)
O=C(c1ccncc1)N1CCC2(CC1)CCN(c1ccc(-c3ccccc3)cc1)CC2 | 14.4% (inactive)
c1cncc(CNc2nc(-c3ccc4c(c3)OCO4)nc3ccccc23)c1 | -3.4% (inactive)
N#CCCn1c(=O)c(-c2ccccc2)nc2cnc(Nc3ccccc3)nc21 | -16.9% (inactive)
O=C(Nc1cccc(F)c1)N1CCCC2(CCN(C(=O)c3cc(C(F)(F)F)cc(C(F)(F)F)c3)CC2)C1 | 23.3% (inactive)
c1cn(-c2cc(-c3ccc4c(c3)OCO4)ncn2)cn1 | 13.4% (inactive)
Cn1c(=O)c(-c2cc(F)cc(F)c2)nc2cnc(Oc3cccc(Cl)c3)nc21 | -4.07% (inactive)
COc1cccc(Cn2c(=O)cnc3cnc(N4CCN(C)CC4)nc32)c1 | -19.9% (inactive)
O=C(c1csnn1)N1CCC[C@@]2(CCN(c3ccccc3)C2)C1 | -8.4% (inactive)
Cc1nc2cnc(N(C)C)nc2n(C)c1=O | -9.43% (inactive)
COc1ccc(CNc2ncncc2-c2ccoc2)c(OC)c1 | 5.94% (inactive)
CC(C)CN1CC[C@@]2(CCCN(C(=O)c3ccco3)C2)C1 | 7.22% (inactive)
CCNc1ncc2nc(-c3ccc(F)cc3)c(=O)n(Cc3ccc(F)cc3)c2n1 | 18.8% (inactive)

Same assay, conditions: Jurkat NFAT-bla M1, carbachol, beta-lactamase ratio, 5 h; at 17.2 µM (top of the series)

SMILES | activity change, negative = inhibition
CN(Cc1cnc2nc(N)nc(N)c2n1)c1ccc(C(=O)N[C@H](CCC(=O)O)C(=O)O)cc1 | -38.1% (inactive)
CC(=O)O[C@]1(C(C)=O)CC[C@@H]2[C@@H]3C=C(Cl)C4=CC(=O)[C@H]5C[C@@H]5[C@]4(C)[C@H]3CC[C@]21C | -18.6% (inactive)
O[C@@](CCN1CCCCC1)(c1ccccc1)C1CCCCC1 | -51.7% (active)

Same assay, conditions: Jurkat NFAT-bla M1, carbachol, beta-lactamase ratio, 5 h; at 38 µM (top of the series)

SMILES | activity change, negative = inhibition
CN(Cc1cnc2nc(N)nc(N)c2n1)c1ccc(C(=O)N[C@H](CCC(=O)O)C(=O)O)cc1 | -4.84% (inactive) and 12.6% (inactive)
CC(=O)O[C@]1(C(C)=O)CC[C@@H]2[C@@H]3C=C(Cl)C4=CC(=O)[C@H]5C[C@@H]5[C@]4(C)[C@H]3CC[C@]21C | -9.31% (inactive)
O[C@@](CCN1CCCCC1)(c1ccccc1)C1CCCCC1 | -75.1% (active)

Reference: PubChem BioAssay (NCATS)
